Shown are actives, neighbours in structure and some others; about 2.4% of the full set was active somewhere.
D2 ag-1: HTS Assay for Allosteric Agonists of the Human D2 Dopamine Receptor: Primary Screen for Agonists. HEK293 T-REx D2 cells, calcium flux agonist mode. activation, % at 2 µM. actives 0.53% (n = 340,000). AID 485358, 2010;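 active = activation over 3 SD above normal in the single-dose calcium agonist read, cut at about 30% in these data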; also: 0% is about no effect
Target sequence (P14416 whole entry, looked up): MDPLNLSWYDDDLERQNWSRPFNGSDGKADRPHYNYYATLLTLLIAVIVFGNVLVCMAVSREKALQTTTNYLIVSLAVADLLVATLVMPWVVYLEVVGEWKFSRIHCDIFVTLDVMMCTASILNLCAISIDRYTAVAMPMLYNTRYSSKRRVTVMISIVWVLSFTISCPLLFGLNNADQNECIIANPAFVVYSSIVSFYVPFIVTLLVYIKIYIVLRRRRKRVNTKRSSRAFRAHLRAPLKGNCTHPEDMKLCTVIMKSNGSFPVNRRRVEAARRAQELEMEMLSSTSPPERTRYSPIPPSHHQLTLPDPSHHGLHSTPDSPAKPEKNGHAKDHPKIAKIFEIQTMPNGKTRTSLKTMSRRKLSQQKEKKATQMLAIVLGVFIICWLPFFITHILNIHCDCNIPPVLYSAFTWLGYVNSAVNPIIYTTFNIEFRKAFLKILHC
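In this primary screen, compounds producing a positive calcium signal within 180 s of addition to tetracycline-induced, force-coupled HEK293 Trex D2 cells are flagged; cells are dye-loaded with a no-wash calcium kit beforehand.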
D2 PAM-1: HTS Assay for Positive Allosteric Modulators of the Human D2 Dopamine Receptor: Primary Screen for Potentiators. D(2) dopamine receptor (Homo sapiens), P14416. HEK293 T-REx D2, calcium flux, EC20 dopamine potentiation. potentiation, % at 10 µM. actives 0.34% (n = 340,000);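 active = potentiation over 3 SD above the plate norm, cut at about 30% in these data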; also: 0% is about no effect
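Tetracycline-induced HEK293 T-REx cells force-coupled to calcium signalling expressed D2; compounds were pin-added after a 10 s baseline, read kinetically 180 s, then an EC20 dopamine challenge followed with a further 180 s calcium read.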
D2 PAM-2: Beta-Arrestin HTS for Positive Allosteric Modulators of the Human D2 Dopamine Receptor: Potentiators; DiscoveRx D2 beta-arrestin cells, luminescence, 90 min; 100% = 57 uM dopamine signal; potentiation, % (no concentration beside the values); actives 0.23% (n = 360,000); AID 624464, 2012; in the data active = potentiation above about 50%
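PathHunter beta-arrestin assay in DiscoveRx D2 cells. Compounds were added with an EC20 of dopamine (50 nM final) for 90 min at 37 deg C. Luminescence was read 1 h after detection reagent, with 57 uM dopamine as the EC100 control.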
D2 ag-2: Beta-Arrestin HTS for Positive Allosteric Modulators of the Human D2 Dopamine Receptor: Agonists; actives 0.084% (n = 360,000); D(2) dopamine receptor (Homo sapiens), P14416; activation, % (concentration not given with the values); DiscoveRx PathHunter D2 beta-arrestin, luminescence, 90 min; 100% = 57 uM dopamine signal; in the data active = activation above about 40%
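DiscoveRx PathHunter D2 beta-arrestin cells (2,100/well) attached overnight, then compound-stimulated 90 min at 37 C in HBSS/10 mM HEPES/0.1% Tween-20 buffer; beta-galactosidase complementation read by luminescence after 1 h at ambient temperature. Dopamine 57 uM final (EC100) as control.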
D2 antagonist: HTS Assay for Allosteric Antagonists of the Human D2 Dopamine Receptor: Primary Screen for Antagonists | actives 2% (n = 340,000) | inhibition, % at 10 µM | HEK293 TREx D2 cells, calcium flux, dopamine EC80 | D(2) dopamine receptor (Homo sapiens), P14416; in the data active = inhibition above about 30%; inactive = below that, where a call was filed; also: 0% is about no effect
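Compounds are added to dye-loaded, induced HEK293 T-REx cells coupled to calcium release via D2; after a 3 min kinetic read an EC80 dopamine stimulus is given and fluorescence is recorded for 3 more min.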
* = called active by the depositor; ? = inconclusive; · = no result shown.

SMILES	D2 ag-1	D2 PAM-1	D2 PAM-2	D2 ag-2	D2 antagonist
Cn1c(CSCc2ccccc2Cl)nnc1SCC(=O)Nc1nccs1	0	11	-2	1	60*
O=C(NC1CCCC1)C(c1ccc(Cl)cc1)N1CCOCC1 (stereo unspecified)	-1	-3	-6	-6	32*
COc1ccc(Cl)cc1Nc1sc(C(=O)c2ccccc2)c(N)c1C(=O)Nc1ccccc1	1	16	·	·	·
CC(C)Cc1cc(CN2CCCC(CO)(Cc3cccc(Cl)c3)C2)[nH]n1 (stereo unspecified)	1	-28	-13	-4	53*
CC(=O)N1CCc2cc(CNS(=O)(=O)c3ccc(Br)s3)ccc21	0	1	·	·	·
CCOC(=O)c1c(C)[nH]c(C)c1S(=O)(=O)Nc1ccc(CN2CCCCC2)cc1	0	-6	-28	-2	-8
Cc1noc(C)c1S(=O)(=O)N(C)C[C@H]1Oc2ccc(NS(=O)(=O)c3ccccc3)cc2C(=O)N([C@H](C)CO)C[C@@H]1C	·	·	-2	-1	·
O=C(NCC(c1ccco1)N1CCN(c2ccccc2F)CC1)c1cccs1 (stereo unspecified)	-1	9	4	?	-30
Cc1cccc(-c2noc(CN(C3CCCCC3)S(=O)(=O)c3ccc(F)cc3)n2)c1	3	-12	·	·	·
O=C(c1ccc(S(=O)(=O)Nc2ccccc2)cc1)N1CCC1	-1	1	-20	-2	1
Cc1cc(C)n(CCn2nc(C)cc2C)n1	1	-1	-10	-1	41*
O=C(Nc1ccnn1C1CCN(Cc2ccccc2)CC1)c1ccccc1Cl	-1	-24	-25	-7	7
OC(COCc1ccccc1)CN1CCc2ccccc2C1 (stereo unspecified)	0	-27	-27	-1	47*
CCOc1ccc(NC(=O)CC2C(=O)N(c3ccc(OC)cc3)C(=O)N2CCC2=CCCCC2)cc1 (stereo unspecified)	·	-9	·	·	·
COc1cccc(CC2(CO)CCCN(Cc3ccc4c(c3)OCCO4)C2)c1 (stereo unspecified)	0	-28	-6	-5	56*
CSc1cccc(CN2CCN(Cc3ccccc3)C(CCO)C2)c1 (stereo unspecified)	-3	-35	-8	-2	39*
Oc1ccc(NCc2ccc(OCc3ccccc3)cc2)cc1	-1	8	14	40*	-5
COc1ccc(-c2nn(-c3ccccc3)cc2/C=N/NC(=O)c2cccc(S(=O)(=O)Nc3ccccc3Cl)c2)cc1	1	-17	11	2	45*
Cc1cc(C)c(S(=O)(=O)N2CCN(C(=O)N(C)C)CC2)c(C)c1	0	32*	-6	-1	-5
CCOc1ccc(-c2nc(-c3ccccc3C)no2)cc1	1	·	·	·	53*
CCCN1C(=O)/C(=C/c2c(N3CCNC(=O)C3CC(=O)OC)nc3c(C)cccn3c2=O)SC1=S (stereo unspecified)	55*	-12	·	·	43*
CN(CC(=O)Nc1ccc(F)cc1)C(=O)COc1ncnc2ccccc12	0	-6	2	-2	3
CCC(Oc1ccccc1)C(=O)Nc1ccc2oc(-c3ccc(OC)cc3)nc2c1 (stereo unspecified)	-2	11	·	·	·
CCN1C(=O)c2ccccc2Sc2ccc(C(=O)NCCCN3CCCCC3)cc21	0	-12	-33	-4	25
COc1ccc(CN2CCCC(C(=O)c3ccc(SC)cc3)C2)cc1Cn1cccn1 (stereo unspecified)	1	-18	-3	-3	33*
SMILES	D2 ag-1	D2 PAM-1	D2 PAM-2	D2 ag-2	D2 antagonist
CCC(=O)Nc1cccc(-c2csc(-c3ccccc3)n2)c1	0	6	-3	-4	38*
Cc1ccc(NC(=S)NC2CC3CCC(C2)N3Cc2ccco2)c(C)c1 (stereo unspecified)	0	-15	-24	-2	4
COc1ccc(-c2ccc(SCc3cccnc3)nn2)cc1OC	·	·	54*	1	·
COc1ccc(CCNC(=O)C2CCN(S(=O)(=O)c3ccc(SC)cc3)CC2)cc1	0	9	-1	4	18
COc1ccc(NC(=O)NCCN2CCN(c3cccc(Cl)c3)CC2)cc1	0	15	-10	2	36*
CCCCN1CCCC1CNC(=O)c1cc(C#N)c2ccccc2c1OC (stereo unspecified)	1	-27	·	·	84*
COc1ccc(S(=O)(=O)Nc2cccc(-c3ccc(N4CCCCC4)nn3)c2)cc1F	0	14	·	·	·
COc1ccc(C(=O)NCc2ccco2)cc1S(=O)(=O)N1CCOCC1	0	-7	-3	-2	10
O=C(CNCc1ccco1)Nc1ccc(Oc2ccccc2)cc1	-1	2	-12	0	-7
O=C(NNS(=O)(=O)c1ccccc1[N+](=O)[O-])c1cccc(Br)c1	·	·	11	3	·
COc1ccc(NC(=O)CSc2nnc(-c3nonc3NC(C)=O)n2-c2ccccc2)cc1	·	0	·	·	·
CC1(C)Cc2c(sc3nc(SCC(=O)NCc4ccco4)n(-c4ccccc4)c(=O)c23)CS1	1	-3	-9	1	30*
O=C(NC1CCN(Cc2ccccc2)CC1)c1ccc(S(=O)(=O)NCc2ccco2)cc1	1	-15	-32	-3	36*
Cc1ccc(OCC(=O)Nc2ccc3nn(-c4ccc(C)cc4)nc3c2)cc1	0	2	·	·	·
CC(C)Oc1cccc(C(=O)C2CCCN(C(=O)CCc3cnn(C)c3)C2)c1 (stereo unspecified)	-1	5	6	-3	-7
COP(=O)(/C=C/c1ccccc1)C(O)c1ccc(F)cc1 (stereo unspecified)	1	3	-8	1	45*
CC(=O)N1CCC(CCCC2CCN(C(C)=O)CC2)CC1	1	-4	-1	-1	-4
COc1ccc(-c2nc3n(c(=O)c2C#N)CCS3)cc1	·	·	2	3	·
CC(=O)NC(CC(C)C)C(=O)O (stereo unspecified)	·	·	-3	0	·
COc1ccc(CNC(=O)Nc2cccc(C(F)(F)F)c2)cc1OC	3	-9	-28	-1	46*
